{"source": "PubChem BioAssay AID651997", "about": "(Sanford-Burnham Center for Chemical Genomics, 2013)", "note": "Screen size: about 2,400 compounds; about 700 (29%) were called active.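 The calls were made as follows: active = inhibition of at least 50%; inactive = the rest.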 A selection follows."}
{"target": "G-protein coupled receptor 183 (Homo sapiens) (UniProt P32249)", "sequence (P32249 whole entry, looked up)": "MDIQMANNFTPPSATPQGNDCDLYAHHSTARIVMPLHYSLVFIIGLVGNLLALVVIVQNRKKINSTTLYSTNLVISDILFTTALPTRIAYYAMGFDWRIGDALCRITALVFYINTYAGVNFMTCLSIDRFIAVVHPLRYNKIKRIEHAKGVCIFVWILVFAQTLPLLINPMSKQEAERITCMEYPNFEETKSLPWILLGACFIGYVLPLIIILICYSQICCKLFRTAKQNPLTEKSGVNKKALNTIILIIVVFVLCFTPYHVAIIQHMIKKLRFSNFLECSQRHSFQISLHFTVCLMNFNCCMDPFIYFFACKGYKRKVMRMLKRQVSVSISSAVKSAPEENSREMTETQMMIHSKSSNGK", "experiment": "EBI2 antagonist hit retest, beta-arrestin, confirmation, cell-based, single concentration, luminescence, 7a,25-OHC stimulation (AID 651997)", "conditions": "7a,25-OHC antagonism, at 5 µM, active compounds read high"}
{"smiles": "Cc1cccc(NC(=O)CN2CCN(C(=O)C3CCN(C(=O)/C=C/c4ccccc4)CC3)CC2)c1C", "inhibition": "45% (inactive)"}
{"smiles": "O=C(COc1ccc2c(c1)CCC2)N1CCN(c2ccc(F)cc2)CC1", "inhibition": "25% (inactive)"}
{"smiles": "O=C(CCNS(=O)(=O)c1ccccc1)NCCSc1ccc(Br)cc1", "inhibition": "12.7% (inactive)"}
{"smiles": "CCOC(=O)N1CCN(C(=O)COc2ccc(Cl)cc2C)CC1", "inhibition": "30.2% (inactive)"}
{"smiles": "O=C(NCCNc1ccc([N+](=O)[O-])cc1)c1cccc2c(Br)cccc12", "inhibition": "38% (inactive)"}
{"smiles": "CCOC(=O)N1CCN(C(=O)CSc2ccc(Cl)cc2)CC1", "inhibition": "80.2% (active)"}
{"smiles": "COc1ccc(C(=O)/C=C/c2ccc(OC3CSC3)cc2)cc1", "inhibition": "25.8% (inactive)"}
{"smiles": "COc1cccc(-c2cc(C(=O)N3CCN(c4ccccc4OC)CC3)no2)c1", "inhibition": "42.9% (inactive)"}
{"smiles": "CCN(CC(=O)NCc1cccs1)C(=O)/C=C/c1ccc(C)cc1", "inhibition": "85.2% (active)"}
{"smiles": "COc1ccc(-c2nc(N)ncc2-c2ccc(Cl)cc2)c(O)c1", "inhibition": "58.9% (active)"}
{"smiles": "CN1CCc2ccccc2C1Cc1ccccc1NC(=O)c1sc2ccccc2c1Cl", "note": "(stereo not drawn)", "inhibition": "14% (inactive)"}
{"smiles": "COc1ccc(-c2cc(NC=O)c3ncc(-c4cccc(C(=O)N(C)C)c4)n3c2)c(OC)c1", "inhibition": "23.2% (inactive)"}
{"smiles": "CCOc1ccc(CN(Cc2ccco2)S(=O)(=O)c2ccc(-n3cnnn3)c(OC)c2)cc1", "inhibition": "24.7% (inactive)"}
{"smiles": "Cc1ccc(-c2nn(-c3ccccc3)cc2/C=C/C(=O)Nc2cccc(S(N)(=O)=O)c2)cc1", "inhibition": "25.3% (inactive)"}
{"smiles": "COc1ccc(N(CC(=O)Nc2cc(OC)ccc2OC)S(=O)(=O)c2c(C)noc2C)cc1", "inhibition": "21.2% (inactive)"}
{"smiles": "COc1ccc(C(c2nnnn2C2CCCC2)N2CCN(C/C=C/c3ccccc3)CC2)cc1", "note": "(stereo not drawn)", "inhibition": "39.9% (inactive)"}
{"smiles": "O=C(c1cc2ccccc2o1)N1CCN(S(=O)(=O)c2ccc(Cl)s2)CC1", "inhibition": "70.7% (active)"}
{"smiles": "COc1cccc(NC(=O)Cn2c3ccccc3c3nc4n(c(=O)c32)CCS4)c1", "inhibition": "30.1% (inactive)"}
{"smiles": "O=C(c1cc(=O)c2ccccc2o1)N1CCN(c2ccccc2)CC1", "inhibition": "20.1% (inactive)"}
{"smiles": "O=C(NNC(=O)c1ccc2ccccc2c1)c1ccc(Cl)cc1", "inhibition": "26.7% (inactive)"}
{"smiles": "CCC(c1nnc(SCC(=O)NNC(=O)c2ccccc2)n1Cc1ccccc1)N(C)C", "note": "(stereo not drawn)", "inhibition": "35.9% (inactive)"}
{"smiles": "COc1ccc(C(C(=O)NC2CCCCC2)N(C(=O)c2snc(C(N)=O)c2N)c2ccccc2OC)cc1", "note": "(stereo not drawn)", "inhibition": "57% (active)"}
{"smiles": "O=C(NCc1ccc(Cl)cc1)C1CCN(S(=O)(=O)c2cccs2)CC1", "inhibition": "23% (inactive)"}
